An excerpt weighted towards active compounds, which were near 11% of everything screened.
AMA1 RON2 block: qHTS for Inhibitors of AMA1-RON; Towards Development of Antimalarial Drug Lead: Primary Screen. AlphaScreen AMA1-biotinylated RON2 peptide binding. Potency, µM (top dose mostly 58.2 µM), usual class: inhibitors. AID 720542, 2013. actives 0.2% (n = 360,000); note: nearly all actives have a fitted effect of over 45% in size
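AMA1 (3D7) with his tag at 25 nM final met compounds first, then biotinylated RON2 peptide at 25 nM; detection used donor plus acceptor beads, 10 µg/mL apiece, read by AlphaScreen after 30 min at room temperature.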
Pf growth 48h: Primary qHTS for delayed death inhibitors of the malarial parasite plastid, 48 hour incubation | P. falciparum luciferase growth in erythrocytes, 48 h | Potency, µM (doses to about 28.7 µM), hits mostly inhibitors | actives 5.9% (n = 310,000) | AID 504832, 2011
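First compound was added to culture medium, then infected red cells at 0.1% parasitemia and 2% hematocrit (final). After incubation at 37 C under 5% CO2, luciferase detection reagent was dispensed and light output recorded.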
AmpC no deterg: qHTS Inhibitors of AmpC Beta-Lactamase (assay without detergent); AID 485341, 2010; P00811; AmpC nitrocefin hydrolysis, absorbance 480 nm, 0.0001% Triton; Potency, µM (highest dose often 57.1 µM), most hits filed as inhibitors; actives 0.52% (n = 330,000); note: nearly all actives have a fitted effect of over 20% in size
Target sequence (P00811 whole entry, looked up): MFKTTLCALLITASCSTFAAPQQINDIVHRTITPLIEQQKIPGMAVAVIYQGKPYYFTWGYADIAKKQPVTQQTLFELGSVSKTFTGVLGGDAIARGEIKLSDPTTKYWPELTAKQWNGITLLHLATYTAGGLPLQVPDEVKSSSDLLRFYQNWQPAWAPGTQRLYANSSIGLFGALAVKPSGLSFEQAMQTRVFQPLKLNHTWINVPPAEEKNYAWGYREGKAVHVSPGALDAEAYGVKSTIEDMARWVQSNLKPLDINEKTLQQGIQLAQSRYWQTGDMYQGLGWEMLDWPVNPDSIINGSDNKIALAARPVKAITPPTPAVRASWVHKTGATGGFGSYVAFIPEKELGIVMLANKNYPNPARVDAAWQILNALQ
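20 mM phosphate pH 7.0 + 0.01% (detergent screen) or 0.0001% Triton X-100; 5.3 nM AmpC reagent; cpd preinc 15 min RT; nitrocefin (800 uM stock) to start; A480 q20 s × 4 min; Activity was normalised to no-enzyme and no-compound control wells.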
HCV inh: qHTS Assay for Inhibitors of Hepatitis C Virus (HCV); Huh7.5.1 HCVcc-Cre infection, luciferase reporter, 44 h; Potency, µM (titrated, usually from 41.8 µM), most hits filed as inhibitors; actives 3.4% (n = 340,000); AID 651820, 2012
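HCVcc-Cre virus at an moi near 0.5 was added right after compound to cells cultured 4 h from seeding (1,000 cells/well). Luciferase activity was determined 44 h later, 15 min after substrate addition at RT.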
Pf growth 96h: Primary qHTS for delayed death inhibitors of the malarial parasite plastid, 96 hour incubation. actives 6.9% (n = 320,000). Potency, µM (doses to about 28.7 µM), usual class: inhibitors. P. falciparum luciferase reporter growth, 96 h. AID 504834, 2011
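Parasite growth measured via integrated firefly luciferase reporter in P. falciparum. Infected erythrocytes at 2% hematocrit, 0.05% parasitemia final were treated 96 hours at 37 C under 5% CO2, and luminescence was read.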
AmpC detergent: qHTS Inhibitors of AmpC Beta-Lactamase (assay with detergent). AmpC hydrolysis of nitrocefin, absorbance 480 nm, 0.01% Triton. Potency, µM (series often up to 114 µM), actives largely listed as inhibitors. actives 0.041% (n = 370,000). AID 485294, 2010; note: nearly all actives have a fitted effect of over 25% in size
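AmpC (5.3 nM in the dispensed reagent) in 20 mM phosphate pH 7.0 with 0.01% (detergent screen) or 0.0001% Triton X-100 was preincubated with compounds for 15 min at room temperature. Nitrocefin was then added from an 800 uM solution, and hydrolysis was followed at 480 nm.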
A number is an active result; 0 = inactive; ? = inconclusive; - = no result given; ! = not confirmed by another sample; [ ] = another dose, or the depositor's remark. Calls come from the whole dose curve; as a rule, active = well fitted curve in the direction sought with a large enough effect; inconclusive = small, poorly fitted or top-dose-only effect, or another doubt; inactive = no such curve, though single readings can be large; an effect the other way counts as inactive or inconclusive.

SMILES	AMA1 RON2 block	Pf growth 48h	AmpC no deterg	HCV inh	Pf growth 96h	AmpC detergent
COC(=O)c1ccccc1NC(=O)C(C)n1nc(C)c2c(C)n(-c3ccccc3)nc2c1=O (configuration not stated)	0	?	0	0	9.3µM	?
COc1ccc(-n2cc(C(=O)Oc3cc(C)cc(C)c3)c3ccccc3c2=O)cc1	-	-	-	-	-	0
CSc1nc2sc3c(c2c(=O)n1-c1ccc(C)cc1)CCCC3	-	-	-	-	-	0
COc1cc(-c2nc3ncccn3c2Nc2ccc(C)cc2C)ccc1O	-	-	-	-	-	0
O=C(Nc1ccccc1-c1ccccc1)c1ccc(NC(=O)c2ccco2)cc1	0	12µM	0	?	-	?
Cc1cc(C)cc(OCC(=O)Nc2nc3c(s2)CC(C(C)(C)C)CC3)c1 (configuration not stated)	-	-	-	-	-	0
CS(=O)(=O)N1CCCC(C(=O)NCc2cccs2)C1 (configuration not stated)	0	0	0	0	5.86µM	0
Cc1ccccc1N=C(NOCc1ccc(Cl)cc1Cl)c1nonc1N	0	-	0	?	12µM	0
Cc1ccc(-c2ccc(=O)n(CCC(=O)NCCc3ccccc3)n2)cc1	-	-	-	-	-	0
CN(C)[C@@H]1C(=O)C(C(=O)NCN2CCCC2)=C(O)[C@@]2(O)C(=O)C3=C(O)c4c(O)cccc4[C@@](C)(O)C3CC12 (some centres not stated)	-	0	0	0[8.37 µM]	0	?
Cc1ccc(CCNC(=O)CN(C)S(=O)(=O)c2ccc3c(c2)n(C)c(=O)c(=O)n3C)cc1	0	?	0	0	9.3µM	0
O=C(Nc1ccc(OC(=O)c2ccco2)cc1)c1ccco1	0	0	0	0	?	0
CCOC(=O)N1CCc2c(sc3c2c(=O)n(Cc2ccccc2)c(=O)n3CC(=O)Nc2ccc(C)c(C)c2)C1	-	-	-	-	-	0
COC(=O)C1=C(C)N(CC(C)C)C(=O)/C1=C\c1cccs1	?	-	0	15.8µM	-	0
Cc1c(C2=CCN(S(=O)(=O)c3ccc(CC(C)C)cc3)CC2)c2ccccc2n1CC(=O)N1CCCC1	-	-	-	-	-	0
CC1CCc2nc3ccccc3c(C(=O)OCC(=O)N3CCc4ccccc43)c2C1 (configuration not stated)	0	8.28µM	0	?	?	0
COc1ccc(-c2cc(C#N)nc(NN)n2)cc1	0	?	0	0	2.94µM	0
Cc1cc(C)cc(NC(=O)CSc2nnc(-c3cc4occc4n3C)n2-c2ccccc2C)c1	-	-	-	-	-	0
Cc1cc(NC(=O)CN2CCN(c3ccc(O)cc3)CC2)no1	0	?	0	0	9.3µM	0
CCc1ccc(C2c3c(oc4ccc(F)cc4c3=O)C(=O)N2c2nc(C)c(C(=O)OC)s2)cc1 (configuration not stated)	-	-	-	-	-	0
CC(=O)c1cn(CCCOc2ccccc2)c2ccccc12	0	?	0	7.1µM	0	0
CC1(C)Cc2nc3nc(SCC(=O)NCCc4ccccc4)n(-c4ccccc4)c(=O)c3cc2CO1	0	?	0	0	4.1µM	?
Cc1cc2c(c(=O)n1Cc1ccccc1)C1O[C@](c3ccsc3)(Cc3cc(C#N)ccc31)O2	-	1.69µM	0[11.4 µM]	-	0[5.75 µM]	0[22.9 µM]
CC(=O)Nc1ccc(Sc2ccc([N+](=O)[O-])o2)cc1	0	-	-	?	-	-
COc1ccc(CC(=O)Nc2cccc(C(=O)NN3C(=O)c4ccccc4C3=O)c2C)cc1	0	0	0	0	0	0
SMILES	AMA1 RON2 block	Pf growth 48h	AmpC no deterg	HCV inh	Pf growth 96h	AmpC detergent
CC(C)(C)NC(=O)C1CCC(CNc2c(N3CCCCC3)c(=O)c2=O)CC1 (configuration not stated)	0	0	0	0	0	0
Cn1c(SCC(=O)Nc2nc3ccccc3s2)ncc(C(=O)Nc2ccc(Cl)cc2)c1=O	-	-	-	-	-	0
Cc1ccsc1CNC1CCCCC1	0	?	0	0	?	0
CCOC(=O)C1=C(O)c2ccccc2C(=O)/C1=C\c1ccc(C)cc1	?	2.9µM	0	0	4.1µM	0
COc1ccc(OCC(=O)NC(Cc2c[nH]c3ccccc23)C(=O)O)cc1 (configuration not stated)	-	-	-	-	-	0
O=C(Nc1ccccc1F)c1ccco1	0	0	0	0	0	0
CCOC(=O)C1=C(CSc2nc(-c3ccncc3)ccc2C#N)OC(N)=C(C#N)C1c1cccnc1 (configuration not stated)	0	13µM	0	0	?	?
O=C(C(=O)N1CCOCC1)c1cn(CCCOc2ccccc2)c2ccccc12	0	0	0	0	0	0
Cc1ccc(C)c(NC(=O)c2cc(S(=O)(=O)N3CCCc4ccccc43)ccc2F)c1	-	-	-	-	-	0
CSc1cccc(NC(=O)c2nnn(Cc3ccccc3)c2N)c1	0	9.3µM	0	?	0	0
COc1ccc(OC)c(NC(=O)CN2C(=O)CCc3cc(S(=O)(=O)N4CCCCC4)ccc32)c1	-	-	-	-	-	0
Cc1ccc2cc(CN(Cc3ccc(F)cc3)Cc3nnnn3C3CCCC3)c(=O)[nH]c2c1	0	3.7µM	0	0	0	0
O=C(NCc1ccc2c(c1)OCO2)C1CCN(S(=O)(=O)N2CCOCC2)CC1	0	0	0	0	3.7µM	0
CCCC1O[C@@H]2CC3C4CCC5=CC(=O)C=C[C@]5(C)C4C(OC(C)=O)C[C@]3(C)[C@]2(C(=O)COC(C)=O)O1 (some centres not stated)	0	9.3µM	0	0	1.2µM	?
COc1cc(NC(=O)c2nnn(Cc3ccc(SC)cc3)c2N)cc(OC)c1	0	-	0	?	12µM	0
CCn1c(=NC(=O)c2ccc(S(=O)(=O)N3CCCCC3)cc2)sc2cccc(OC)c21	-	-	-	-	-	0
COC(=O)C1=C(C)N(Cc2cccnc2)C(=O)/C1=C\c1sccc1C	?	?	0	11.2µM	0	0
CCCNC(=O)c1c(N)n(-c2ccc3c(c2)OCO3)c2nc3ccccc3nc12	0	8.3µM	0	0	4.1µM	0

Bioassay records: PubChem, National Center for Advancing Translational Sciences (NCATS)
